Measurements as given in the supplement of paper PMC10338343.
± gives the standard deviation.

Assays:
[1] = test system: MILI (PIWIL2) piRISC loaded with L1MC piRNA (26 nt); experiment: pre-steady-state target cleavage rate (min^-1); guide: L1MC piRNA 5'p-UAACUAAAUACUAUGCAAGCUGUAGG; higher = faster piRNA-guided slicing of the target;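 also: 1 nM active piRISC with 0.1 nM target library at 33 °C single turnover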
Outline: (§1)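 Reactions were run for 0–8 or 0–960 min at 33 °C in HEPES–potassium acetate buffer, combining 1 nM active affinity-purified piRISC with one synthetic guide, […] transcribed, DNA-blocked target RNA library and, in some cases, 500 nM GTSF1 partner protein. Sequencing of uncleaved targets followed, with normalisation to depth and to weakly complementary targets. Three trials were pooled, k3 was capped at 0.0001 min^-1, and the pre-steady-state cleavage rate was taken from a burst-and-steady-state fit.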

[2] = test system: EfPiwi piRISC loaded with L1MC piRNA (26 nt); experiment: pre-steady-state target cleavage rate (min^-1); auxiliary factor: 500 nM Ephydatia muelleri Gtsf1; guide: L1MC piRNA 5'p-UAACUAAAUACUAUGCAAGCUGUAGG; MIWI and MILI are mouse PIWI proteins and EfPiwi is from a freshwater sponge; tags in brackets are library labels; higher = faster piRNA-guided slicing of the target
Outline: as §1

[3] = auxiliary factor: 500 nM mouse GTSF1
[4] = auxiliary factor: none (no GTSF1)

Row | Sequence | pre-steady-state target cleavage rate [1, 3] | pre-steady-state target cleavage rate [1, 4] | pre-steady-state target cleavage rate [2]
1 | UCCUGGAACAGCUGGCAUAGUAUUUAGUUA | 0.17 ± 0.012 | 0.00801 ± 0.003 | 0.00699 ± 0.0026
2 | UCCUGGUACAGGUUGCAUAGUAUUUAGUAA | 0.287 ± 0.04 | 0.00626 ± 0.0028 | 0.00428 ± 0.0022
3 | UCCUGCUACAGCUUGCUUAGUAAUUAGUUA | 0.18 ± 0.018 | 0.00332 ± 0.0026 | 0.0139 ± 0.0051
4 | UCCUGGUACAGCAUGCAUAGUAUUUAGUUA | 0.268 ± 0.02 | 0.0158 ± 0.004 | 0.0111 ± 0.0041
5 | UCCUGCUACAGCAUGCUUAGUAUUUAGUUA | 0.255 ± 0.017 | 0.00606 ± 0.0028 | 0.0122 ± 0.0038
6 | UCCUGGUACAGCUUGCAUAGUAAUUAGUUA | 0.317 ± 0.034 | 0.00595 ± 0.0029 | 0.00654 ± 0.0025
7 | UCCUGGAUCAGGUUGCAUAGUUUUUAGUUA | 0.023 ± 0.0088 | 0.00644 ± 0.0022 | 0.00481 ± 0.0024
8 | UCCUGCAACAGCUUGCAUAGUAUUAAGUUA | 0.344 ± 0.039 | 0.00432 ± 0.0031 | 0.00881 ± 0.0022
9 | UCCUGGAUGUCGUAUGCAUAGUAUUUAGUUA | 0.0833 ± 0.012 | 0.00487 ± 0.0028 | 0.00476 ± 0.0027
10 | UCCUGCUACUCCUUGCAUAGUAUUUAGUAA | 0.188 ± 0.023 | 0.00412 ± 0.002 | 0.00443 ± 0.003
11 | UCCUGGAUCAGCUUGCAAAGUAUUUAGUUA | 0.151 ± 0.015 | 0.00946 ± 0.0023 | 0.0218 ± 0.0057
12 | UCCUGGAUCACCUUGCAUACUAUUUAGUUA | 0.0453 ± 0.011 | 0.00336 ± 0.0028 | 0.00341 ± 0.0028
13 | UCCUCCUACAGCUUGCAUAGUAUUCAGUUA | 0.229 ± 0.034 | 0.00319 ± 0.0024 | 0.0063 ± 0.0029
14 | UCCUCCUACAGCUUGCAUUGUAUUUAGUUA | 0.222 ± 0.014 | 0.00744 ± 0.0019 | 0.0211 ± 0.0059
15 | UCCUCCUACAGGUUGCAUAGUAAUUAGUUA | 0.205 ± 0.018 | 0.00589 ± 0.0017 | 0.0115 ± 0.0031
16 | UCCUCCUACUGCUUGCAUAGAAUUUAGUUA | 0.0415 ± 0.0062 | 0.00232 ± 0.002 | 0.00761 ± 0.0021
17 | UCCUGGAUCAGCAUGCAUAGUAUUUAGAAA | 0.126 ± 0.018 | 0.0038 ± 0.0026 | 0.00356 ± 0.0021
18 | UCCUGGAAAAGCUUGCAUAGUAUUUAGUUA | 0.249 ± 0.019 | 0.00809 ± 0.0029 | 0.0119 ± 0.0039
19 | UCCUGCUACAGCUUGCAAGUAUUUAGUUA | 0.138 ± 0.017 | 0.00374 ± 0.0027 | 0.00614 ± 0.0027
20 | UCCUGGAUGUCCUUGCAUAGUAUUUAGUUA [g2:g19:cont:t1A] | 0.119 ± 0.018 | 0.00813 ± 0.0021 | 0.00824 ± 0.003
21 | UCCUGGAUCAGCUUGCGUAGUAUUUAGUUA | 0.192 ± 0.017 | 0.0107 ± 0.0029 | 0.0111 ± 0.0032
22 | UCCUCCUACAGCUUGCAUAGUAUUUAAGUUA | 0.214 ± 0.022 | 0.00686 ± 0.0024 | 0.00943 ± 0.0038
23 | UCCUGGUUGUGCUUGCAUAGUAUUUAGUUA | 0.168 ± 0.018 | 0.0141 ± 0.004 | 0.0119 ± 0.0045
24 | UCCUGCUACAGCAAGCAUAGUAUUUAGUUA | 0.325 ± 0.022 | 0.00524 ± 0.0031 | 0.0176 ± 0.0059
25 | UCCUCCUACAGCAUGCAUAGUUUUUAGUUA | 0.0554 ± 0.01 | 0.00447 ± 0.002 | 0.00379 ± 0.0028
